Assay results taken from PubChem BioAssay AID488890 (Southern Research Specialized Biocontainment Screening …, 2010).
The whole screen tested about 320,000 compounds, of which about 1,300 (0.41%) were called active. Inconclusive results (about 3%) are left out. How the calls were made is not given here. Only a sample is shown. Potency and affinity values are given separately.

Assay: growth inhibition of non-replicating M. tuberculosis (AID 488890);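 further: plate controls were DMSO cells for no effect and high antibiotic wells for full effect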
Settings: Mycobacterium tuberculosis non-replicating, at 25 µM, stronger effect = higher value

Structure (SMILES)	inhibition [%]
COc1ccc(/C=C2\N=C(C(C)(C)C)OC2=O)c(OC)c1	64.4
CN(C)c1ccc(C=C2C(=O)OC(C)(C(C)(C)C)OC2=O)cc1 (stereo not given)	-8.32
CCN(C[C@H]1N[C@@](C)(C(=O)OC)[C@H]2C(=O)N(C)C(=O)[C@@H]12)C(=O)C1CCCCC1	1.05
CS(=O)(=O)Nc1ccccc1C(=O)NC1CC2CCC1C2 (stereo not given)	-26.9
COc1ccc(NC(=O)Cn2c(=O)n(CC3CCCO3)c(=O)c3cc(OC)c(OC)cc32)cc1OC (stereo not given)	3.8
COC(=O)c1ccccc1OCCOCCOc1cccc2cccnc12	-0.9
O=C1OCCC1Sc1nnc(-c2ccc3c(c2)OCO3)o1 (stereo not given)	0.17
O=C(c1ccc(Cl)cc1)N1CCCCC(Sc2nnc(-c3ccc4c(c3)OCO4)o2)C1=O (stereo not given)	17.2
Cc1ccc(S(=O)(=O)N(C)C)cc1-n1c(SCC(=O)Nc2ccc(F)cc2)nc2ccccc2c1=O	26.8
COC(=O)c1ccccc1OC(=O)c1cc2ccccc2oc1=O	17.4
CC(=O)/C=C\c1ccccc1OC(=O)c1cc2ccccc2oc1=O	18
Cc1ccc(NC(=O)C2(S(=O)(=O)c3ccc(C)cc3)CC2)cc1	7.01
CCCOc1ccc(C(=O)Nc2ccc(NC(=O)c3cccs3)cc2)cc1	-8.66
COc1ccc(C(=O)NC(=S)NNC(=O)c2ccco2)cc1	78.5
CCCCOc1ccc(C(=O)NCC(=O)NNC(=O)c2ccco2)cc1	9.92
CCCC(=O)Nc1ccc(C(=O)NNC(=S)NC(=O)c2cccs2)cc1	-6.93
c1cnc2c(OCc3cn4cccnc4n3)cccc2c1	24.9
CCC(C(=O)NCc1ccco1)N(C(=O)CNS(=O)(=O)c1ccccc1)C1CCCCC1 (stereo not given)	18.4
COc1ccc(-n2c(SCC(=O)O)nnc2-c2ccc(NC(=O)c3ccccc3)cc2)cc1	9.48
CCOc1ccc(-c2nnc(-c3ccc(OC)cc3)o2)cc1	53.7
COc1ccc(NCc2nnc(-c3ccccc3)o2)cc1	69.4
CCCc1nnc(-c2cc(OC)c(OC)c(OC)c2)o1	7.1
COc1ccc(-c2nnc(SCC#N)o2)cc1	65.7
COc1ccc(-c2ccc(-c3nnc(Cc4ccc(OC)c(OC)c4)o3)cc2)cc1	15.8
Cc1nnc(SCc2ccc([N+](=O)[O-])cc2)o1	16.4
COc1ccc(-c2nnc(SCc3cc(C)cc(C)c3)o2)cc1	42.9
CC(=O)CSc1nnc(Cc2ccc([N+](=O)[O-])cc2)o1	70.9
Cn1c(=O)c(=O)n(C)c2cc(S(=O)(=O)N3CCOCC3)ccc21	-6.34
COC(=O)c1cc(S(=O)(=O)NCc2ccccc2Cl)c[nH]1	-3.81
Cc1ccc2c(c1)N(S(=O)(=O)c1ccc(CN3C(=O)c4cccnc4C3=O)cc1)CCO2	15.3
